Results from PubChem BioAssay AID504334 (NMMLSC, 2011).
Values joined by “and” are separate entries in the source; they are usually repeats but may differ in a detail not shown here. Equal values may be shown once. Active and inactive are the calls of the source.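 How the source made its calls: active means response relative to DMSO over 150%; inconclusive means yeast strain with under 70 recorded events; inactive means the rest.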

experiment: AGP1-GFP expression modulators, hit retest, confirmation, cell-based, flow cytometry, S. cerevisiae, cherry pick set 3 (AID 504334);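 further: median GFP fluorescence per well by flow cytometry over the all cells gate; ratio of sample to mean DMSO control signal so DMSO = 100% not 0%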; conditions: S. cerevisiae AGP1-GFP strain, 3 h, at 10 µM, active compounds read high

Percent response vs DMSO, inactive:
Cn1c(=O)c2c(n3cnnc13)-c1ccccc1CC21CCCC1 104%
Cc1ccc(NC(=O)O/N=C2\CCCCC2c2ccc([N+](=O)[O-])cc2[N+](=O)[O-])cc1 (configuration not stated) 100%
COc1cccc2c(=O)c(C(=O)O)c[nH]c12 94.1%
COc1ccc(Nc2nc(NN)nc(C)c2[N+](=O)[O-])cc1 94.1%
CCN(CC)C(=O)Oc1ccnc2cc(Cl)ccc12 108%
Cc1cccc(N/C=C/C(=O)c2ccc(Cl)cc2)c1 95.4%
Oc1c(Cl)cc(Cl)c2cccnc12 98.8%
O=C(/C=C/Nc1cccc(O)c1)c1ccccc1 102%
COc1ccccc1Nc1nc(NCCO)nc(N)c1[N+](=O)[O-] 99.1%
O=C(Nc1cccc(Cl)c1)ON=C1c2ccccc2-c2ccccc21 99.1%
COCC(C)NC(=O)CCS(=O)(=O)c1nc(-c2ccc(OC)cc2)cc(C(F)(F)F)n1 (configuration not stated) 98.4% and 101%
O=C(N/N=C/c1ccccc1O)c1cccc2ccccc12 99.8%
O=C(O)c1ccc(C=NNC(=O)c2cccc3ccccc23)cc1 107%
Cc1ccc(-c2cc(C(F)F)nc(S(C)(=O)=O)n2)cc1 110%
O=C(Nc1cccc2ccccc12)ON=C1CCCCC1 99.8%
COc1ccccc1Nc1nc(NCC(C)C)nc(N)c1[N+](=O)[O-] 101%
Nc1c(O)ccc2c1C(=O)c1ccccc1C2=O 110%
